# From PubChem BioAssay
# Activity calls are given as the source filed them.
# Key:
# [1] = test system: Plasmodium falciparum Sir2 (PF13_0152, Sir2A); assay: pfSir2 binders on small-molecule microarrays, primary screen, biochemical, small-molecule microarray, 635 nm fluorescence (AID 1098); conditions: small-molecule microarray binding, fluorescence 635 nm; higher = more signal;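 note: score merges spot fluorescence intensity with its signal-to-noise ratio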
# [2] = small-molecule microarray binders of probe aDKK1, primary screen, biochemical, biotinylated probe, 635/667 nm fluorescence (AID 1099); conditions: higher = more signal;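 note: score merges 667nm spot fluorescence with signal to noise across triplicate slides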
# [3] = small-molecule microarray binders of probe aCHRDL2, primary screen, biochemical, biotinylated probe, 635/667 nm fluorescence (AID 1100); conditions: higher = more signal
# [4] = splicing luciferase reporter signal modulators, primary screen, spliceosome inhibition project, cell-based, HEK293, splice +/- reporter (AID 1101); conditions: luminescence, 24 h, higher = more signal, called active from +8 up or from −8 down;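 note: HEK293 cells carrying a splicing-competent luciferase reporter gene; test concentration not given here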
# [5] = molecular target: Fibroblast growth factor 10 (Homo sapiens) (UniProt O15520); assay: FGF10 binders on small-molecule microarrays, primary screen, biochemical, small-molecule microarray, 635 nm fluorescence (AID 1102); conditions: FGF10 binding, fluorescence 635 nm, higher = more signal
# Fibroblast growth factor 10 (Homo sapiens), sequence (O15520 whole entry, looked up): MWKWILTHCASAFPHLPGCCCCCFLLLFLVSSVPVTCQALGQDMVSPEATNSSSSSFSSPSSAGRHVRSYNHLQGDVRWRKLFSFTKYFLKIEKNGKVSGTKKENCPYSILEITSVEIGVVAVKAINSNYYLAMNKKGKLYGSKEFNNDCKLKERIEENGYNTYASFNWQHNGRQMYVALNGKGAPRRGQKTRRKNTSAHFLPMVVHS
# [6] = test system: glycogen synthase kinase-3 (GSK3A per assay name; protocol says GSK3B); assay: GSK3 binders on small-molecule microarrays, primary screen, biochemical, small-molecule microarray, 635 nm fluorescence, GSK3A (AID 1103); conditions: small-molecule microarray binding, fluorescence 635 nm; higher = more signal; note: the record names both GSK3A and GSK3B
# [7] = molecular target: Epidermal growth factor receptor (Homo sapiens) (UniProt P00533); assay: EGFR binders on small-molecule microarrays, primary screen, biochemical, small-molecule microarray, 635 nm fluorescence (AID 1104); conditions: EGFR binding, higher = more signal;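 note: score merges 667 nm emission intensity with spot signal to noise over triplicate slides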
# Epidermal growth factor receptor (Homo sapiens), sequence (P00533 whole entry, looked up): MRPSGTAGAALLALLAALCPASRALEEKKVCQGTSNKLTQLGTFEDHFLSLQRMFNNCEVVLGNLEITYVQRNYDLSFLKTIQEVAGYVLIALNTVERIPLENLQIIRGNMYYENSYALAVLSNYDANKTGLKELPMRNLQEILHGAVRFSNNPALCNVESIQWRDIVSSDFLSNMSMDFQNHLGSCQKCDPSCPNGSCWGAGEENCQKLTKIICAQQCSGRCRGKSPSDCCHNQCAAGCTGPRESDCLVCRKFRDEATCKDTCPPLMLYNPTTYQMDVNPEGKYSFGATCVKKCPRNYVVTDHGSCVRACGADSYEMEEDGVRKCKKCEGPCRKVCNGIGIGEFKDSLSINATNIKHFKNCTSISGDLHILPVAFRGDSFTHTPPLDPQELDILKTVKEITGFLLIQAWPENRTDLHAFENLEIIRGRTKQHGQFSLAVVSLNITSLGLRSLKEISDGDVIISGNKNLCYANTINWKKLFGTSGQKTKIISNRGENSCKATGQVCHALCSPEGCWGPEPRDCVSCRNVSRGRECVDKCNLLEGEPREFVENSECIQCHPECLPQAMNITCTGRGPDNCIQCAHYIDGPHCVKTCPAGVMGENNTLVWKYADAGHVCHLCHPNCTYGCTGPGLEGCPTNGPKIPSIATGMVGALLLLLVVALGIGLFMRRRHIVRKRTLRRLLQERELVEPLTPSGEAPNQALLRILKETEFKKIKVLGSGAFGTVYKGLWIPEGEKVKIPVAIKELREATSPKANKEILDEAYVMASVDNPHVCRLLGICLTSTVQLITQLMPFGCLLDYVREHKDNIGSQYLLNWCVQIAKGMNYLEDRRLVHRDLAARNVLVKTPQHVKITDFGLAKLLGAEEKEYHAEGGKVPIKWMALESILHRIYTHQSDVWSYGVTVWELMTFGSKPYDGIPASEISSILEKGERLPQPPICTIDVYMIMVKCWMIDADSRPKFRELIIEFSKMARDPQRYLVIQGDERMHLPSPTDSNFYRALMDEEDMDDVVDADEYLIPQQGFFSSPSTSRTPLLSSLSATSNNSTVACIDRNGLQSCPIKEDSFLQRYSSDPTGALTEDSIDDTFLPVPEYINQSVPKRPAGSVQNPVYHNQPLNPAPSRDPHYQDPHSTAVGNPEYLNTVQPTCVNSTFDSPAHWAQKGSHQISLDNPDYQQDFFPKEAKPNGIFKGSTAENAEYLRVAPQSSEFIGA
# [8] = molecular target: Follistatin-related protein 3 (Homo sapiens) (UniProt O95633); assay: FSTL3 binders on small-molecule microarrays, primary screen, biochemical, small-molecule microarray, 635 nm fluorescence (AID 1105); conditions: FSTL3 binding, higher = more signal;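 note: score merges emission near 667 nm and signal to noise per printed spot across three slides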
# Follistatin-related protein 3 (Homo sapiens), sequence (O95633 whole entry, looked up): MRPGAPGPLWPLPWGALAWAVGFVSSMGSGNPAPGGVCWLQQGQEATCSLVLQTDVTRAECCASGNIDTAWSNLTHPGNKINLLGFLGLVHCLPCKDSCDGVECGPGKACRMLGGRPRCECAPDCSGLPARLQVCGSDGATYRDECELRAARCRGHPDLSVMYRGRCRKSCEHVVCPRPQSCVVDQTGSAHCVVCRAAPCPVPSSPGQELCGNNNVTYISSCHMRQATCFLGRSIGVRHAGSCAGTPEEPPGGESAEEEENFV
# [9] = molecular target: Dickkopf-related protein 1 (Homo sapiens) (UniProt O94907); assay: DKK1 binders on small-molecule microarrays, primary screen, biochemical, small-molecule microarray, 635 nm fluorescence scan (AID 1106); conditions: DKK1 binding, higher = more signal;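 note: score merges emission near 667 nm with signal to noise over three replicate slides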
# Dickkopf-related protein 1 (Homo sapiens), sequence (O94907 whole entry, looked up): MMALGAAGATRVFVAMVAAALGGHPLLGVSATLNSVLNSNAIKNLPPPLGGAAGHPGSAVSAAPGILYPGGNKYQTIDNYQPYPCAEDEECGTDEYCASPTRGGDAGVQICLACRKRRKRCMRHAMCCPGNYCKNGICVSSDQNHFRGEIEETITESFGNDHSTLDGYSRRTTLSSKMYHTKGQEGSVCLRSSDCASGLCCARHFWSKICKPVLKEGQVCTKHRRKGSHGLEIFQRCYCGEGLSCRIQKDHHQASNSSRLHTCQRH
# [10] = test system: Inhibin beta A chain (activin A); assay: INHBA (activin A) binders on microarrays, primary screen, biochemical, small-molecule microarray, 635 nm fluorescence scan (AID 1107); conditions: small-molecule microarray binding, higher = more signal;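 note: mouse activin A protein probed at 4.33 µg/mL on printed slides; score merges bound-protein fluorescence near 667 nm with spot signal-to-noise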
# [11] = test system: Human papillomavirus type 1a protein E7 (residues 44-93); assay: HPV1a E7 fragment binders on microarrays, primary screen, biochemical, small-molecule microarray, residues 44-93, 635 nm fluorescence (AID 1108); conditions: small-molecule microarray binding, fluorescence 635 nm; higher = more signal;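 note: E7 fragment applied at 1 µg/mL in TBST for 1 h at 4 C; score combines spot fluorescence with its signal to noise ratio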
# [12] = modulators of HCV replicon luciferase signal, primary screen, HCV replication inhibitor project, Huh7 cells, luciferase reporter (AID 1109); conditions: 48 h, higher = more signal;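 note: huh7 hepatoma cells harbouring a luciferase neomycin HCV replicon reporter; luciferase luminescence as measure of HCV replicon replication; test concentration not given here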
# [13] = molecular target: Left-right determination factor 2 (Homo sapiens) (UniProt O00292); assay: LEFTY2 binders on small-molecule microarrays, primary screen, biochemical, small-molecule microarray, 635 nm fluorescence scan (AID 1110); conditions: LEFTY2 binding, higher = more signal
# Left-right determination factor 2 (Homo sapiens), sequence (O00292 whole entry, looked up): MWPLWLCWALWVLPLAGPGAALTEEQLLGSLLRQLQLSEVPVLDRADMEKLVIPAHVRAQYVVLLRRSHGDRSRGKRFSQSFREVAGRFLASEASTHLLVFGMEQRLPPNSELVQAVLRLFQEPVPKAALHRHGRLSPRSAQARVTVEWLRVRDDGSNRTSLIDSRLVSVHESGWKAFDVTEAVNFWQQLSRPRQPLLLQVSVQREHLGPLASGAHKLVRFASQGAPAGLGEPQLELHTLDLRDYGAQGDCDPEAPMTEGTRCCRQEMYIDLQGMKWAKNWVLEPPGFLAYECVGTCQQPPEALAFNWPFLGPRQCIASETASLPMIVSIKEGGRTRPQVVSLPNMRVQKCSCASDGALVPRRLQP
# [14] = molecular target: Calmodulin-1 (Homo sapiens) (UniProt P0DP23); assay: CALM1 binders on microarrays, EGTA buffer, profiling panel, biochemical, small-molecule microarray, Cy5-labelled CALM1 (AID 1111); conditions: Cy5-CALM1 binding fluorescence, higher = more signal;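 note: labelled calmodulin applied in Tris saline Tween buffer holding calcium plus EGTA and DTT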
# [15] = molecular target: Calmodulin-1 (Homo sapiens) (UniProt P0DP23); assay: calcium-bound CALM1 binders on microarrays, profiling panel, artefact control for SMM control-protein annotation, biochemical, small-molecule microarray, Cy5-labelled CALM1, plus calcium (AID 1112); conditions: Cy5-CALM1 binding fluorescence, higher = more signal;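 note: score merges spot fluorescence with signal to noise from triplicate slides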
# [16] = small-molecule microarray binders of probe aWnt5a, primary screen, biochemical, biotinylated probe, 635/667 nm fluorescence (AID 1113); conditions: higher = more signal;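 note: score merges 667 nm fluorescence intensity with signal-to-noise per printed feature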
# [17] = small-molecule microarray binders of probe aShh, primary screen, biochemical, biotinylated probe, 635/667 nm fluorescence (AID 1114); conditions: higher = more signal;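 note: probe is biotin-labelled aShh protein from a stem cell growth factor screen; measures binding of labelled protein to compounds printed on the slide; score merges feature fluorescence at 667 nm with signal-to-noise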
# [18] = small-molecule microarray binders of probe aNog, primary screen, biochemical, biotinylated probe, 635/667 nm fluorescence (AID 1115); conditions: higher = more signal;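 note: probe is biotinylated aNog protein used at 0.15 µg/mL for 1 h at 4 C; z-score combines 667 nm fluorescence of each spot with its signal to noise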
# [19] = molecular target: Torsin-1A-interacting protein 1 (Homo sapiens) (UniProt Q5JTV8); assay: LAP1 binders from COS7 cell lysate, primary screen, small-molecule microarray, 635/667 nm fluorescence (AID 1116); conditions: COS7-hLAP1 lysate binding, 635 nm fluorescence, higher = more signal
# Torsin-1A-interacting protein 1 (Homo sapiens), sequence (Q5JTV8 whole entry, looked up): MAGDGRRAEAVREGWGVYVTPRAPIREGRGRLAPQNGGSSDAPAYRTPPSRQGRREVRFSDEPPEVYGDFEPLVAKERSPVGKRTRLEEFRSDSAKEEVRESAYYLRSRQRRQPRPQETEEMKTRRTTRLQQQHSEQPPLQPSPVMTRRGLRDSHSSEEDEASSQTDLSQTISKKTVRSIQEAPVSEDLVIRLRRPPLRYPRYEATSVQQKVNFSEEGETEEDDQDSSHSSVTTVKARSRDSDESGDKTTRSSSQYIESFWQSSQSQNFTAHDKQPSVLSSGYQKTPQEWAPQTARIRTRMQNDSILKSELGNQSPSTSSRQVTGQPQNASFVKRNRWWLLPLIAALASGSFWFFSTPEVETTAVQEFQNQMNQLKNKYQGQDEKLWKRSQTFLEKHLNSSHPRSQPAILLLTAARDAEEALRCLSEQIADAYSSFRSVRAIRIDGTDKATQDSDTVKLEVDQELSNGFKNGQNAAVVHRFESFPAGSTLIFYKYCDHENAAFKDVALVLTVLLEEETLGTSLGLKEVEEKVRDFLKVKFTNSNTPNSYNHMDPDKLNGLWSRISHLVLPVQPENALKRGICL
# [20] = molecular target: Alpha-bungarotoxin (Bungarus multicinctus) (UniProt P60615); assay: alpha-bungarotoxin binders on microarray, profiling panel, artefact control for SMM control protein annotation, biochemical, small-molecule microarray, Alexa647 label, 635/667 nm fluorescence (AID 1117); conditions: alpha-BTX-A647 binding fluorescence, higher = more signal
# Alpha-bungarotoxin (Bungarus multicinctus), sequence (P60615 whole entry, looked up): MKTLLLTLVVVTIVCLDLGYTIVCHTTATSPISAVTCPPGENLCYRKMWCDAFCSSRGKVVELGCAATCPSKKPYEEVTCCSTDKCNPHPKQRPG
Compound,composite z-score [1],composite z-score [2],composite z-score [3],z-score [4],composite z-score [5],composite z-score [6],composite z-score [7],composite z-score [8],composite z-score [9],composite z-score [10],composite z-score [11],z-score [12],composite z-score [13],composite z-score [14],composite z-score [15],composite z-score [16],composite z-score [17],composite z-score [18],composite z-score [19],composite z-score [20]
CCCCC(O)C1C=CC2C(=O)NC(=O)C2N1Nc1ccc(Cl)cc1Cl (stereo not given),0.976,0.635,1.03,-0.167 (inactive),0.228,-0.104,-0.429,-0.125,-0.8,0.979,0.694,-1.12,-1.11,0.436,0.476,0.0915,0.0483,1.31,-0.0411,1.1
C=CCNC(=O)[C@@H]1[C@H]2C(=O)O[C@H](c3ccccc3)[C@H](c3ccccc3)N2[C@H](c2ccccc2OCCO)[C@@]12C(=O)N(C(=O)OCCOC)c1ccc(C#CCCO)cc12,1.05,-0.274,0.272,-0.821 (inactive),1.35,1.23,0.266,0.904,0.312,0.241,1.34,-1.82,0.0333,1.66,0.428,-0.006,0.131,-0.305,0.87,0.274
O=C1C2C=CC(C(O)c3cccs3)N(Nc3ccccc3)C2C(=O)N1c1ccccc1 (stereo not given),0.695,0.742,0.467,-0.145 (inactive),0.0597,-0.828,0.0148,-0.03,0.034,1.42,0.407,-1.09,0.253,0.297,-0.971,0.0135,0.0469,0.371,0.403,0.38
O=C1c2ccccc2[C@](Cc2ccccc2I)(C(=O)O)[C@H](c2ccc(CO)cc2)N1Cc1ccccc1,1.39,0.486,0.736,0.188 (inactive),-0.011,-0.0481,-0.964,-0.509,-0.69,-0.309,1.17,-0.837,-1.04,1.34,0.83,-0.0846,-0.26,-0.215,0.712,2.38
C=CC[C@@]1(C(=O)N(C)C)N=C(c2ccc(OCCCO)cc2)O[C@@H]1c1ccccc1,1.72,0.595,0.959,-0.69 (inactive),1.4,1.01,-0.644,-0.583,-0.217,1.17,0.242,-0.624,0.191,0.401,0.621,0.233,0.246,-0.42,0.961,0.826
CC(C)C[C@H]1NC(=O)[C@H](Cc2ccccc2)NC(=O)[C@@]23C(=O)N[C@@H](Cc4ccccc4)C2[C@H](C)[C@@]2(C)O[C@H]2C3/C=C/C/C=C\CNC1=O (stereo not given in full),1.19,0.0099,-0.4,-0.514 (inactive),0.916,0.979,0.121,0.676,0.726,1.12,-0.361,-2.09,0.431,-0.128,0.263,-0.096,-0.214,0.3,0.765,0.93
COc1ccc([Si](C)(C)[C@H]2[C@H](CCO)O[C@@]3(C(=O)N(Cc4ccc(N5CCOC5=O)cc4)c4ccccc43)[C@@H]2C)cc1,0.901,-0.0663,0.171,-1.15 (inactive),-0.0921,-0.155,-0.197,-0.0181,-0.524,0.416,1.11,-3.71,-0.284,0.854,0.455,-0.12,0.151,0,0.248,0.93
C#CCN=C(N)N,0.271,0.0623,-0.534,0.422 (inactive),0.528,0.605,0.527,0.918,0.861,0.548,0.69,-0.613,1.11,-0.617,-0.736,-0.131,-0.0813,-0.226,0.622,0.0757
COCCOC(=O)N1C(=O)[C@@]2(c3cc(C#CC4(O)CCCCCC4)ccc31)[C@H](C(=O)NC[C@H](O)c1ccccc1)[C@H]1C(=O)O[C@H](c3ccccc3)[C@H](c3ccccc3)N1[C@@H]2c1ccc(O)cc1,1.36,0.203,0.316,0.209 (inactive),0.779,1.29,-0.0406,0.334,-0.0026,0.386,-0.132,-0.68,0.0174,1.37,-0.112,0.0718,-0.0055,-0.111,1.14,1.61
C=CC[C@]1(C(=O)NCc2ccccc2)COC(c2ccc(OCCCO)cc2)=N1,1.49,1.43,1.6,0.589 (inactive),-0.215,-0.9,-1.47,0.101,-0.301,0.792,-0.298,-1.65,-1,0.388,-0.733,0.0293,0.0982,0.54,3.03,3.83
COC(=O)[C@@H]1N=C(c2ccc(OCCCO)cc2)O[C@@H]1c1ccccc1CN=[N+]=[N-],-0.418,0.502,1.2,0.0193 (inactive),-0.648,-1.01,-0.428,-0.547,-1.36,0.778,1.41,-2.67,-0.769,0.393,-0.292,0.0224,0.131,1.29,0.609,0.893
